In the library only some 27% were active in any assay of this set; here they are far more common.
CYP2C9 inhib – blocks human cytochrome P450 2C9; P11712; AID 777; CYP2C9 Supersomes, luciferin-H conversion, luminescence; inhibition, % at 5 µM; hit rate 20% among 96,000;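 active = blocking of liver enzyme CYP2C9 beyond about 50% at 5 µM, limit read from the data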
Target sequence (P11712 whole entry, looked up): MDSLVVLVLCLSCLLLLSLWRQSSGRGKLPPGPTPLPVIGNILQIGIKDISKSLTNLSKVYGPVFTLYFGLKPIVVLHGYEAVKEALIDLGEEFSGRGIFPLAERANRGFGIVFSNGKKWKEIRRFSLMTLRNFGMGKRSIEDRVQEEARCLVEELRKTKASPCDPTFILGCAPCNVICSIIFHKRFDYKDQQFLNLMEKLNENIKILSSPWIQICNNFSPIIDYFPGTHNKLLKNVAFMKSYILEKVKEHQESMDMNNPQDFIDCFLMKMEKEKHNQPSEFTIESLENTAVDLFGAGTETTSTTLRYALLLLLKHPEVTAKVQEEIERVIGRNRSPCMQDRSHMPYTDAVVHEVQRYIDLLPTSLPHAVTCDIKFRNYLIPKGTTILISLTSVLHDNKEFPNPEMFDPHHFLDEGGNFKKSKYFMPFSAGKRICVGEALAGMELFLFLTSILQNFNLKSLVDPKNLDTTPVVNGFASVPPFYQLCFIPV
CYP2C19 inhib – inhibitors of human CYP2C19; hit rate 21% among 96,000; CYP2C19 Supersomes, luciferin-H EGE luminescence, 30 min; AID 778; inhibition, % at 5 µM;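 active = CYP2C19 inhibition above a set limit at 5 µM in the primary screen, cut at about 50% in these data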;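 also: plate controls were negative control wells for no effect and 2.5 mM tranylcypromine positive control for full effect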
Cav3 T inh – blocks human Cav3.2 T-type calcium channel; O95180; Cav3.2-expressing cells, Fluo-4 calcium fluorescence FDSS; hits give low values; B-score at 10 µM; hit rate 4% among 100,000; AID 449739;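 active = single-dose well whose peak fluorescence ratio is a statistical outlier from its plate by either plate-standardised score or position-corrected B-score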
CYP2C19 activ – increases human CYP2C19 enzyme activity; P33261; recombinant CYP2C19, luciferin-H EGE luminescence; hits give high values; 0 = fully inhibited enzyme, 1 = untreated enzyme; activation factor at 5 µM; 96,000 tested, under 10 active;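 active = activation factor of at least 2 at 5 µM in the primary screen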;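 also: 0 = wells with 2.5 mM tranylcypromine and 1 = vehicle-only wells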
CYP2C9 activ – activators of human CYP2C9; P11712; recombinant CYP2C9, luciferin-H conversion, luminescence; hits give high values; factor 1 = untreated enzyme, 0 = blocked; activation factor at 5 µM; hit rate 1.4% among 96,000; AID 1024;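 active = activation factor of 2 or more for CYP2C9 at a 5 µM dose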;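 also: 0 = sulfaphenazole-blocked wells and 1 = vehicle-only wells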
Active calls of the source: *; . = not tested or not shown.

SMILES | CYP2C9 inhib | CYP2C19 inhib | Cav3 T inh | CYP2C19 activ | CYP2C9 activ
COc1ccc(N(CC(=O)NCc2cccs2)S(=O)(=O)c2cccnc2)cc1 | 63.9* | 84.4* | 1.25 | 0.2 | 0.4
COc1cc(OC)c2nc(C)c3c(c2c1)N(c1ccc(O)cc1)CC3 | 0.5 | 27.4 | . | 0.7 | 1
CSCCC(C(=O)NCc1cccs1)N1C(=O)c2ccccc2C1=O (stereo unspecified) | 20.9 | 7.6 | 0.985 | 0.9 | 0.8
CCSC(=Nc1ccccc1)C1=C(O)COC1=O | 5.1 | 1.4 | 0.585 | 1 | 0.9
Cc1ccc(C2=N/C(=C/c3cccs3)C(=O)N2Nc2ccccc2)cc1 | 12.4 | -3.1 | -0.556 | 1 | 0.9
COc1cccc(Oc2cncnc2-c2ccc(OC)cc2O)c1 | 99.1* | 98.3* | -3.86* | 0 | 0
CCOc1ccc(Nc2nc(Cc3nnc(SCC(=O)NC4CCCCC4)n3C)cs2)cc1 | 91.0* | 79.3* | -1.08 | 0.2 | 0.1
COC(=O)c1cc(OC)c(OC)cc1NC(=O)CSc1nnc(-c2cccnc2)n1C | . | . | 0.612 | . | .
O=C(CN(CCO)c1ccccc1)NC12CC3CC(CC(C3)C1)C2 | 6.4 | 37.1 | -1.9 | 0.6 | 0.9
CCOC(=O)C(NCc1ccco1)(NC(=O)c1ccccc1)C(F)(F)F (stereo unspecified) | 43.6 | 75.9* | 1.12 | 0.2 | 0.6
O=C(CSc1ncnc2c1cnn2-c1ccccc1)Nc1ccc2c(c1)OCO2 | 63.4* | 27.5 | . | 0.7 | 0.4
Cc1cc(=O)oc(C)c1C(=O)Nc1ccc(Cl)cn1 | -17.7 | -16.6 | -0.029 | 1.2 | 1.2
O=C1OCCN1C(=O)[C@H]1[C@H](c2ccc([N+](=O)[O-])cc2)C(c2cccc(Cl)c2)=NN1c1ccccc1 | . | . | -1.52 | . | .
O=C(C1=C[C@H](c2ccccc2)C[C@H](OCc2ccc(CO)cc2)O1)N1CCOCC1 | . | . | 0.188 | . | .
Cc1nc2ccccc2n1CC(=O)NCc1ccccc1 | -0.8 | 9.0 | -0.00753 | 0.9 | 1
Cc1ccc(NCc2nnc(SCCN3CCCCC3)n2CC2CCCO2)c(C)c1 (stereo unspecified) | -2.3 | -8.6 | 1.53 | 1.1 | 1
CCCc1cc(C(=O)NCc2ccco2)no1 | 5.7 | 28.2 | 0.346 | 0.7 | 0.9
CCN(CC(=O)NCc1cccs1)S(=O)(=O)c1ccc(C(C)C)cc1 | -45.0 | 25.8 | -4* | 0.7 | 1.5
Cc1ccc2c(Cl)cc(Cl)c(OCC(=O)Nc3cc(C)on3)c2n1 | -89.2 | 50.1* | -0.172 | 0.5 | 1.9
COC(=O)c1sc2ccccc2c1NC(=O)c1cccs1 | 60.3* | 34.8 | -0.872 | 0.7 | 0.4
Cc1cccc(OCC(=O)Nc2cc(C)ccc2O)c1 | 16.1 | 60.4* | -2.92 | 0.4 | 0.8
Cc1cc2oc(=O)cc(CN3CCCc4ccccc43)c2cc1C | 96.1* | 95.6* | -1.88 | 0 | 0
Cc1ccc(C(=O)COC(=O)CNS(=O)(=O)c2ccccc2)cc1[N+](=O)[O-] | -5.3 | 6.3 | . | 0.9 | 1.1
N#Cc1ccccc1NC(=O)CSc1nccn1CCc1ccccc1 | -39.5 | 58.7* | -2.43 | 0.4 | 1.4
Cn1cc(SCC(=O)NCc2ccc3c(c2)OCO3)c2ccccc21 | 68.6* | 99.9* | -2.56 | 0 | 0.3
SMILES | CYP2C9 inhib | CYP2C19 inhib | Cav3 T inh | CYP2C19 activ | CYP2C9 activ
CCN(CC)CCCN1C(=O)C(=O)/C(=C(/O)c2ccc3c(c2)CC(C)O3)C1c1ccncc1 (stereo unspecified) | 8.8 | -4.1 | . | 1 | 0.9
COCCn1c(SCC(=O)N2CCN(c3ccccc3)CC2)nc2c(c1=O)SC(C)C2 (stereo unspecified) | . | . | 2.28 | . | .
CCOC(=O)C1=C(C)NC(=O)C1CC(=O)Nc1ccccc1 (stereo unspecified) | . | . | -0.0539 | . | .
CSc1nc(N(C)NC(=O)c2ccc(F)cc2)c2ccccc2n1 | 26.7 | 11.5 | -1.16 | 0.9 | 0.7
CC(=O)C1=C(C)NC(SCC(N)=O)=C(C#N)C1c1cccs1 (stereo unspecified) | 3.4 | 0.8 | -0.122 | 1 | 1
CCn1c(CNc2ccc(C)cc2C)nnc1SCC(=O)N1CCCc2ccccc21 | 41.0 | 86.4* | -2.39 | 0.1 | 0.6
CCOc1ccccc1C(=O)NC(C)c1ccc2c(c1)OCO2 (stereo unspecified) | -45.3 | 80.0* | -0.344 | 0.2 | 1.5
C[C@H]1COc2c(C3(N)CC3)c(F)cc3c(=O)c(C(=O)O)cn1c23 | . | . | 0.546 | . | .
Cn1c(=O)c2c(SCc3c(F)cccc3Cl)nc(CC(C)(C)C)nc2n(C)c1=O | 31.6 | 3.3 | -2.06 | 1 | 0.7
CCCn1c2c(c(O)c(C(=O)Nc3ccccc3)c1=O)CCCC2 | 75.9* | 13.4 | . | 0.9 | 0.2
O=C(Nc1ccc2c(c1)OCCO2)C1CCCN(S(=O)(=O)c2cnc[nH]2)C1 (stereo unspecified) | 62.2* | 14.2 | 0.22 | 0.9 | 0.4
O=C(NNC(=O)C(c1ccccc1)c1ccccc1)c1cccs1 | 90.8* | 55.9* | 0.115 | 0.4 | 0.1
Cc1ccc(Cn2c(SCC(=O)N/N=C/c3ccc(C)o3)nc3ccccc32)cc1 | 18.8 | 5.9 | -10.1* | 0.9 | 0.8
CN1C(=O)C(CC(=O)Nc2ccc(F)cc2)N(CCCc2ccccc2)C1=S (stereo unspecified) | 89.0* | 60.5* | -5.18* | 0.4 | 0.1
N#Cc1ccc(C(c2nnnn2C2CCCC2)N2CCC(Cc3ccccc3)CC2)cc1 (stereo unspecified) | 25.7 | 55.7* | -6.19* | 0.4 | 0.7
Cc1ccc(N2C(=O)CSC2c2cccnc2)cc1F (stereo unspecified) | -6.2 | 11.6 | -0.0945 | 0.9 | 1.1
CNC(=O)c1cc2cc(Cl)cc(OC)c2oc1=O | . | . | -0.0746 | . | .
O=C(NCCn1ccc2ccccc21)c1ccc2c(c1)OCO2 | 13.0 | 65.0* | 0.152 | 0.3 | 0.9
CCOC(=O)C1CCN(CC(=O)Nc2c(C(=O)OC)[nH]c3cccc(Cl)c23)CC1 | 19.3 | 22.9 | 0.117 | 0.8 | 0.8
O=C(O)CN1CCN(Cc2ccccc2Cl)C1=O | . | . | 0.279 | . | .
Cc1nc2sc(C(c3cccs3)N3CC(C)CC(C)C3)c(O)n2n1 (stereo unspecified) | -14.4 | 67.4* | 1.06 | 0.3 | 1.1
COc1ccc(CCN(C(=O)C(F)(F)F)C(C(=O)NC2CCCCC2)c2ccc(C)s2)cc1 (stereo unspecified) | -0.3 | 7.6 | -2.83 | 0.9 | 1
O=C(Cn1nc(C(F)(F)F)c2c1CCCC2)NCCN1CCOCC1 | 26.9 | 63.8* | . | 0.4 | 0.7
CC1CCCN(CCCNC(=O)CCn2nc(-c3ccccc3)ccc2=O)C1 (stereo unspecified) | 87.0* | -4.3 | . | 1 | 0.1
Cc1ccc(NC(=S)NCCc2c[nH]c3ccccc23)cc1 | 18.9 | 86.2* | -3.79 | 0.1 | 0.8
Cc1ccccc1NC(=S)NCCC(c1ccccc1)c1ccccc1 | 63.6* | 62.9* | -4.36* | 0.4 | 0.4
CC(=O)N1CCc2cc(S(=O)(=O)NCCN3CCC(C)CC3)ccc21 | 2.8 | 50.8* | 1.12 | 0.5 | 1
CCOC(=O)/C(N)=C/c1ncc(C(F)(F)F)cc1Cl | 5.1 | -1.5 | -0.0031 | 1 | 0.9
FC(F)(F)c1cccc(NC(=S)NNC(=S)NCc2ccccc2)c1 | 75.4* | 11.8 | -2.86 | 0.9 | 0.2
